# Results filed as inconclusive are left out. Calls of active or inactive are those of the source. Calls come from the whole dose curve; as a rule, active = well fitted cell-killing curve with a large enough effect; inconclusive = small, poorly fitted or top-dose-only effect; inactive = no such curve, though single readings can be large or run the other way.
# Test: qHTS of pediatric cancer cell lines to identify multiple opportunities for drug repurposing: Primary screen for SK-N-SH cells (AID 1347098); note: nearly all actives have a fitted effect of over 65% in size
# Conditions: SK-N-SH viability, CellTiter-Glo luminescence, 48 h; series mostly up to 57 µM; activity change, negative = cytotoxic: at the top concentration
# Text: Drug repurposing or repositioning has been offered as a strategy for drug development in oncology programs. This approach has special potential for childhood cancers and other rare or orphan diseases, where the expected return on new drug development has been a disincentive to pharmaceuticals.
# In this project we exploit the poly-pharmacology of drugs to discover new indications via phenotypic screening of a panel of 19 well-characterized cell lines derived from solid tumors seen in children and adolescents. The goal is to identify approved drugs with previously unrecognized anticancer properties that has the potential to reveal new mechanisms and biological processes involved in carcinogenesis or drug resistance. We employed a titration-based paradigm (quantitative high-throughput screening or qHTS), where all compounds were tested at multiple concentrations for their effect on cell viability. Concentration-response curves (CRCs) were derived directly from the primary screen, and both potency and efficacy values were used to identify compounds with robust bioactivity profiles. We screened the NIH Chemical Genomics Center (NCGC) Pharmaceutical Collection (NPC) and Mechanism Interrogation Plate (MIPE) small molecule collections of approved and investigational compounds against these cell lines; and measured metabolically active cells after 48 hours of compound treatment as a proxy for cell viability.
# Assay Submitter: Nathalia J. Martinez, National Center for Advancing Translational Sciences, National Institutes of Health, Rockville, MD, USA; email: natalia.martinez@nih.gov
# [1] Shen, M et al. Quantitative high-throughput phenotypic screening of pediatric cancer cell lines identifies multiple opportunities for drug repurposing. Oncotarget 2017 Dec 19;9(4):4758-4772. PMID 29435139.
# The cells were obtained from University of North Carolina (UNC), Pediatric Preclinical Testing Program (PPT), and Coriell Institute (CI).
# qHTS cell viability assay:
# Cells were assayed in growth media at a density of 500-1,000 cells/well. Five microliters of cells were dispensed into 1,536-well, white, solid-bottom, TC-treated plates (Greiner Bio One) using a multidrop dispenser and incubated at 37 degrees C, 5% CO2, under a humidified atmosphere for 5 hours. Twenty-three nanoliters of compounds and controls (neutral control DMSO or positive control bortezomib at final concentration of 2.3 µM) were subsequently transferred by Kalypsys pintool. For primary screens, the MIPE collection was tested at 11-point dilutions (final concentrations range from 0.78 nM to 46 µM) and the NPC collection at 8-point dilutions (final concentrations range from 0.59 nM to 46 µM). Compounds tested in follow-up screens were assayed at 11-point dilutions. Cells were incubated for 48 hours, followed by addition of 3 µL of CellTiter-Glo (Promega). After a 15 min incubation at room temperature, samples were analyzed for luminescence intensity using a ViewLux High-throughput CCD imager equipped with clear filters.
# % is set by controls: 0 for no effect and ±100 for the full control effect.
Structure (SMILES),"activity change, negative = cytotoxic",Potency
c1ccc2c(c1)sc1ccccc12,-2.98% (inactive),–
CNC(C)(C)Cc1ccccc1,6.93% (inactive),–
COC1CC(=C(c2cccs2)c2cccs2)C[N+](C)(C)C1 (stereo not given),-7.76% (inactive),–
C[C@H](N)C(=O)c1ccccc1,-19.8% [at 192 µM] (inactive),–
O=C(CCCN1CCC2(CC1)C(=O)NCN2c1ccccc1)c1ccc(F)cc1,1.55% (inactive),–
CN1C(=O)CCS(=O)(=O)C1c1ccc(Cl)cc1 (stereo not given),–,inactive
CC(C)(C)NCC(O)c1cc(Cl)c(N)c(C(F)(F)F)c1 (stereo not given),1.55% (inactive),–
Cc1ncsc1CCCl,-4.81% (inactive),–
CC(Cc1ccccc1)NCCn1cnc2c1c(=O)n(C)c(=O)n2C (stereo not given),3.39% [at 115 µM] (inactive),–
CCCCC/C=C\C/C=C\C/C=C\C/C=C\CCCC(=O)NCC(=O)O,5.85% (inactive),–
C#C[C@]1(O)CC[C@H]2[C@@H]3CCC4=CC(=O)CC[C@]4(C)[C@H]3CC[C@@]21C,-1.71% (inactive),–
O=C(O)c1ccc(=O)[nH]c1,7.8% (inactive),–
[N-]=[N+]=CC(=O)OC[C@H](N)C(=O)O,3.3% (inactive),–
c1ccc(CN2CCNCC2)cc1,-3.28% [at 192 µM] (inactive),–
CCC(C)C(C)(COC(N)=O)COC(N)=O (stereo not given),-12.8% (inactive),–
CCN(CCO)CCn1c(Cc2ccccc2)nc2c1c(=O)n(C)c(=O)n2C,-8.68% (inactive),–
CC(=O)OCC1=C(C(=O)O)N2C(=O)[C@@H](N)[C@H]2SC1,-0.588% [at 20 µM] (inactive),–
CC(C)NC(C)C,-3.57% (inactive),–
c1ccc(N2CCNCC2)cc1,-1.67% (inactive),–
NCCc1ccc(O)cc1,-4.62% (inactive),–

Structure (SMILES),"activity change, negative = cytotoxic",Potency
NC(=O)c1cc([N+](=O)[O-])cc([N+](=O)[O-])c1,11.4% (inactive),–
C[C@]12CC[C@H]3[C@@H](CCC4=CC(=O)CC[C@@H]43)[C@@H]1CC[C@@H]2OC(=O)CCC1CCCCC1,-29.3% (inactive),–
C[C@@H](N)[C@@H](O)c1ccccc1,-3.56% (inactive),–
O=c1[nH]c2ccccc2n1C1CCNCC1,3.05% (inactive),–
COP(=S)(OC)Oc1ccc(SC)c(C)c1,-25.7% (inactive),–
ClCCN1CCCC1,-30.2% (inactive),–
O=c1oc2ccccc2c(O)c1Cc1c(O)c2ccccc2oc1=O,6.86% (inactive),–
CNCC(=O)c1ccc(O)c(O)c1,-6.24% (inactive),–
C[C@]12CC[C@@H]3c4ccc(OC(=O)N(CCCl)CCCl)cc4CC[C@H]3[C@@H]1CC[C@@H]2OP(=O)(O)O,3.79% (inactive),–
CCC(C)(C)c1ccc(O)cc1,-20.3% (inactive),–
C=CCN1C[C@H](C)N([C@H](c2ccc(C(=O)N(CC)CC)cc2)c2cccc(OC)c2)C[C@H]1C,-11.5% (inactive),–
O=C1c2ccccc2C(=O)c2ccccc21,3.57% [at 20 µM] (inactive),–
CCN[C@@H](C)Cc1ccccc1,1.89% [at 115 µM] (inactive),–
Clc1cccc(SC2CCNCC2)n1,-7.75% (inactive),–
CCC1(c2ccc(N)cc2)CCC(=O)NC1=O (stereo not given),–,inactive
CCN[C@@H](C)Cc1cccc(C(F)(F)F)c1,-16.4% (inactive),–
CCC1(CC)C(=O)C=CNC1=O,-21.4% (inactive),–
COP(=S)(OC)SCN1C(=O)c2ccccc2C1=O,-17.5% (inactive),–
Nc1ccccc1C(=O)O,9.22% (inactive),–
CC(Cc1ccccc1)N(C)Cc1ccco1 (stereo not given),0.531% (inactive),–

# Source: PubChem BioAssay (NCATS)
